In PubChem BioAssay AID1159580 (chemical genetic matrix, 2015):
In all, about 5,500 compounds went through this assay and about 2,000 (36%) were called active. Another 18% or so got no clear call; they are omitted. No stated cut-off is given here; in the data, active means normalized growth mostly below about 0.91 (no sharp cut-off); inconclusive means no clear call, values can overlap the other calls; inactive means mostly above about 0.92. This is one part of the list.

Assay: chemical genetic growth profiling, strain panel (AID 1159580);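 further: tested at 20 µM; growth read once vehicle control cultures reached saturation at 30 °C; 1 = growth at the plate median or of vehicle wells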
Conditions: growth OD

Measured: normalized growth

COc1ccc(CCC(=O)c2c(O)cc(O[C@@H]3O[C@H](CO)C(O)[C@H](O)C3O[C@@H]3O[C@@H](C)[C@H](O)[C@@H](O)[C@H]3O)cc2O)cc1O (some centres not stated)
inactive: S. cerevisiae deletion strains, locus YJR075W, strain HOC1, stronger effect = lower value 0.996 | S. cerevisiae deletion strains, locus YKL009W, strain mrt4, stronger effect = lower value 1 | S. cerevisiae deletion strains, locus YKL068W, stronger effect = lower value 0.972 | S. cerevisiae deletion strains, locus YKL085W, strain MDH1 (second series), stronger effect = lower value 0.982 | S. cerevisiae deletion strains, locus YKL085W, strain MDH1, stronger effect = lower value 0.982 | S. cerevisiae deletion strains, locus YKL160W, strain elf1, stronger effect = lower value 1 | S. cerevisiae deletion strains, locus YKL190W, strain CNB1, stronger effect = lower value 0.999 | S. cerevisiae deletion strains, locus YKR001C, strain vps1, stronger effect = lower value 0.989 | S. cerevisiae deletion strains, locus YKR026C, strain gcn3, stronger effect = lower value 1.02 | S. cerevisiae deletion strains, locus YKR091W, strain srl3, stronger effect = lower value 1.01 | S. cerevisiae deletion strains, locus YLL001W, strain dnm1, stronger effect = lower value 1 | S. cerevisiae deletion strains, locus YLL026W, stronger effect = lower value 1.02 | S. cerevisiae deletion strains, locus YLL041C, strain sdh2, stronger effect = lower value 1.02 | S. cerevisiae deletion strains, locus YLR027C, strain aat2, stronger effect = lower value 1 | S. cerevisiae deletion strains, locus YLR039C, strain RIC1, stronger effect = lower value 0.982 | S. cerevisiae deletion strains, locus YLR058C, strain SHM2, stronger effect = lower value 1 | S. cerevisiae deletion strains, locus YLR102C, strain apc9, stronger effect = lower value 0.973 | S. cerevisiae deletion strains, locus YLR113W, strain HOG1, stronger effect = lower value 0.98 | S. cerevisiae deletion strains, locus YLR221C, strain rsa3, stronger effect = lower value 1.04 | S. cerevisiae deletion strains, locus YLR258W, strain gsy2, stronger effect = lower value 1.04 | S. cerevisiae deletion strains, locus YLR262C, strain YPT6 (second series), stronger effect = lower value 1.05 | S. cerevisiae deletion strains, locus YLR262C, strain YPT6, stronger effect = lower value 0.97 | S. cerevisiae deletion strains, locus YLR268W, strain sec22, stronger effect = lower value 0.95 | S. cerevisiae deletion strains, locus YLR320W, strain mms22, stronger effect = lower value 1.06 | S. cerevisiae deletion strains, locus YLR330W, strain CHS5, stronger effect = lower value 0.993 | S. cerevisiae deletion strains, locus YLR342W, strain FKS1 (second series), stronger effect = lower value 1.06 | S. cerevisiae deletion strains, locus YLR342W, strain FKS1, stronger effect = lower value 1.02 | S. cerevisiae deletion strains, locus YLR357W, strain rsc2, stronger effect = lower value 1.01 | S. cerevisiae deletion strains, locus YLR370C, strain arc18, stronger effect = lower value 1.01 | S. cerevisiae deletion strains, locus YLR371W, strain rom2, stronger effect = lower value 0.983 | S. cerevisiae deletion strains, locus YLR384C, strain iki3, stronger effect = lower value 1.04 | S. cerevisiae deletion strains, locus YLR418C, strain cdc73, stronger effect = lower value 0.985 | S. cerevisiae deletion strains, locus YML016C, strain PPZ1, stronger effect = lower value 1.01 | S. cerevisiae deletion strains, locus YML032C, strain rad52, stronger effect = lower value 0.966 | S. cerevisiae deletion strains, locus YML120C, strain ndi1, stronger effect = lower value 1.01 | S. cerevisiae deletion strains, locus YML124C, strain tub3, stronger effect = lower value 0.984 | S. cerevisiae deletion strains, locus YMR058W, strain fet3, stronger effect = lower value 1.03 | S. cerevisiae deletion strains, locus YMR078C, strain ctf18, stronger effect = lower value 0.989 | S. cerevisiae deletion strains, locus YMR125W, strain sto1, stronger effect = lower value 1.01 | S. cerevisiae deletion strains, locus YMR129W, stronger effect = lower value 1.02 | S. cerevisiae deletion strains, locus YMR205C, strain PFK2, stronger effect = lower value 1.02 | S. cerevisiae deletion strains, locus YMR223W, strain ubp8, stronger effect = lower value 1.01 | S. cerevisiae deletion strains, locus YMR231W, strain pep5, stronger effect = lower value 0.995 | S. cerevisiae deletion strains, locus YMR263W, strain SAP30, stronger effect = lower value 0.989 | S. cerevisiae deletion strains, locus YMR307W, strain GAS1, stronger effect = lower value 1.04 | S. cerevisiae deletion strains, locus YNL067W, strain RPL9B, stronger effect = lower value 0.989 | S. cerevisiae deletion strains, locus YNL071W, strain lat1, stronger effect = lower value 1.01 | S. cerevisiae deletion strains, locus YNL128W, strain TEP1, stronger effect = lower value 0.989 | S. cerevisiae deletion strains, locus YNL153C, strain GIM3, stronger effect = lower value 0.988 | S. cerevisiae deletion strains, locus YNL183C, strain NPR1, stronger effect = lower value 0.899 | S. cerevisiae deletion strains, locus YNL209W, strain ssb2, stronger effect = lower value 1.01 | S. cerevisiae deletion strains, locus YNL233W, strain BNI4, stronger effect = lower value 0.994 | S. cerevisiae deletion strains, locus YNL248C, strain rpa49, stronger effect = lower value 1.04 | S. cerevisiae deletion strains, locus YNL250W, strain rad50, stronger effect = lower value 0.979 | S. cerevisiae deletion strains, locus YNL271C, strain bni1, stronger effect = lower value 0.981 | S. cerevisiae deletion strains, locus YNL298W, strain CLA4, stronger effect = lower value 0.984 | S. cerevisiae deletion strains, locus YNL307C, strain MCK1, stronger effect = lower value 0.993 | S. cerevisiae deletion strains, locus YNL322C, strain KRE1 (second series), stronger effect = lower value 1.01 | S. cerevisiae deletion strains, locus YNL322C, strain KRE1, stronger effect = lower value 0.993 | S. cerevisiae deletion strains, locus YNR049C, strain mso1, stronger effect = lower value 1.02 | S. cerevisiae deletion strains, locus YNR052C, strain pop2, stronger effect = lower value 0.993 | S. cerevisiae deletion strains, locus YOL006C, strain TOP1, stronger effect = lower value 0.929 | S. cerevisiae deletion strains, locus YOL012C, strain htz1 1.02 | S. cerevisiae deletion strains, locus YOL147C, strain pex11, stronger effect = lower value 0.989 | S. cerevisiae deletion strains, locus YOR001W, strain rrp6, stronger effect = lower value 1.05 | S. cerevisiae deletion strains, locus YOR061W, strain CKA2, stronger effect = lower value 0.999 | S. cerevisiae deletion strains, locus YOR069W, strain VPS5, stronger effect = lower value 1 | S. cerevisiae deletion strains, locus YOR070C, strain gyp1, stronger effect = lower value 1 | S. cerevisiae deletion strains, locus YOR080W, strain dia2, stronger effect = lower value 1.03 | S. cerevisiae deletion strains, locus YOR083W, strain WHI5, stronger effect = lower value 1 | S. cerevisiae deletion strains, locus YOR106W, strain vam3, stronger effect = lower value 0.992 | S. cerevisiae deletion strains, locus YOR136W, strain idh2, stronger effect = lower value 0.99 | S. cerevisiae deletion strains, locus YOR144C, strain elg1, stronger effect = lower value 0.977 | S. cerevisiae deletion strains, locus YOR184W, strain ser1, stronger effect = lower value 0.985 | S. cerevisiae deletion strains, locus YOR231W, strain MKK1, stronger effect = lower value 0.97 | S. cerevisiae deletion strains, locus YOR265W, strain rbl2, stronger effect = lower value 1.02 | S. cerevisiae deletion strains, locus YOR270C, strain vph1, stronger effect = lower value 1.07 | S. cerevisiae deletion strains, locus YOR290C, strain snf2, stronger effect = lower value 0.965 | S. cerevisiae deletion strains, locus YOR316C, strain cot1, stronger effect = lower value 0.967 | S. cerevisiae deletion strains, locus YPL051W, strain arl3, stronger effect = lower value 1.02 | S. cerevisiae deletion strains, locus YPL055C, strain LGE1, stronger effect = lower value 0.982 | S. cerevisiae deletion strains, locus YPL078C, strain atp4, stronger effect = lower value 0.989 | S. cerevisiae deletion strains, locus YPL106C, strain sse1, stronger effect = lower value 1.02 | S. cerevisiae deletion strains, locus YPL240C, strain hsp82, stronger effect = lower value 1.02 | S. cerevisiae deletion strains, locus YPL241C, strain CIN2, stronger effect = lower value 0.993 | S. cerevisiae deletion strains, locus YPL256C, strain CLN2, stronger effect = lower value 0.962 | S. cerevisiae deletion strains, locus YPR119W, strain clb2, stronger effect = lower value 0.975 | S. cerevisiae deletion strains, locus YPR141C, strain kar3, stronger effect = lower value 0.986 | S. cerevisiae deletion strains, locus YPR163C, strain tif3, stronger effect = lower value 0.985 | S. cerevisiae deletion strains, locus YPR167C, strain met16, stronger effect = lower value 0.97 | S. cerevisiae deletion strains, strain wtn01, stronger effect = lower value 1 | S. cerevisiae strains, strain wild type, stronger effect = lower value 0.995
